From PubChem BioAssay (NCATS)
Records with an inconclusive call do not appear. Activity calls are given as the source filed them. The call rests on the fitted dose curve; in most records, active means well fitted curve in the direction sought with a large enough effect; inconclusive means small, poorly fitted or top-dose-only effect, or another doubt; inactive means no such curve, though single readings can be large; an effect the other way counts as inactive or inconclusive.

Key:
[1] = test system: MKL-2; experiment: qHTS assay to identify novel small-molecules to repurpose for Merkel cell carcinoma treatment (AID 1296009); conditions: MCC and control cell lines, CellTiter-Glo viability, 72 h; series mostly up to 46 µM; further: nearly all actives have a fitted effect of over 60% in size
Method in brief: (§1)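 Dose-response viability screen; 72 hr exposure at 37 degree celsius; CellTiter-Glo added, 10 min room temperature, luminescence read; RLUs scaled between no-cell and DMSO wells.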

[2] = test system: NIH3T3; experiment: as above; conditions: MCC and control cell lines, CellTiter-Glo viability, 72 h; at 44.8 µM (top of the series) unless noted
Method in brief: as §1

[3] = test system: UISO; experiment: as above; conditions: MCC and control cell lines, CellTiter-Glo viability, 72 h; series mostly up to 46 µM
Method in brief: as §1

[4] = test system: WaGa; experiment: as above; conditions: MCC and control cell lines, CellTiter-Glo viability, 72 h; series mostly up to 46 µM
Method in brief: as §1

[5] = test system: C33A; experiment: Primary qHTS to identify gynecologic anti-cancer compounds using libraries of approved drugs and bioactive compounds (AID 1345084); conditions: Gynecologic cancer cell panel viability, ATPlite luminescence, 48 h; series mostly up to 57.5 µM; further: nearly all actives have a fitted effect of over 55% in size; further: potency means the concentration at half of the fitted maximal effect
Method in brief: (§2)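 48 h compound exposure at 37 C, 5% CO2; five-point qHTS. ATPlite luminescence readout of cell ATP.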

[6] = test system: CAOV3; experiment: as above; conditions: Gynecologic cancer cell panel viability, ATPlite luminescence, 48 h; series mostly up to 57.5 µM
Method in brief: as §2

[7] = test system: CASKI; experiment: as above; conditions: Gynecologic cancer cell panel viability, ATPlite luminescence, 48 h; series mostly up to 57.5 µM
Method in brief: as §2

[8] = test system: Es-2; experiment: as above; conditions: Gynecologic cancer cell panel viability, ATPlite luminescence, 48 h; series mostly up to 57.5 µM
Method in brief: as §2

[9] = test system: HeLa; experiment: as above; conditions: Gynecologic cancer cell panel viability, ATPlite luminescence, 48 h; series mostly up to 57.5 µM
Method in brief: as §2

[10] = test system: Hek293T; experiment: as above; conditions: Gynecologic cancer cell panel viability, ATPlite luminescence, 48 h, control line for the selectivity index; series mostly up to 57.5 µM
Method in brief: as §2

[11] = test system: JEG-3; experiment: as above; conditions: Gynecologic cancer cell panel viability, ATPlite luminescence, 48 h; series mostly up to 57.5 µM
Method in brief: as §2

[12] = test system: OV90; experiment: as above; conditions: Gynecologic cancer cell panel viability, ATPlite luminescence, 48 h; series mostly up to 57.5 µM
Method in brief: as §2

[13] = test system: PA-1; experiment: as above; conditions: Gynecologic cancer cell panel viability, ATPlite luminescence, 48 h; series mostly up to 57.5 µM
Method in brief: as §2

[14] = test system: SKOV3; experiment: as above; conditions: Gynecologic cancer cell panel viability, ATPlite luminescence, 48 h; series mostly up to 57.5 µM
Method in brief: as §2

[15] = test system: Tov-21-G; experiment: as above; conditions: Gynecologic cancer cell panel viability, ATPlite luminescence, 48 h; series mostly up to 57.5 µM
Method in brief: as §2

[16] = test system: Tov112D; experiment: as above; conditions: Gynecologic cancer cell panel viability, ATPlite luminescence, 48 h; series mostly up to 57.5 µM
Method in brief: as §2

[17] = Drug repurposing screens with cells derived from glioblastoma tumor samples (AID 1345199); conditions: GBM patient neurospheres viability, ATP luminescence, 48 h; further: nearly all actives have a fitted effect of over 40% in size; further: potency means the concentration at half of the fitted maximal effect
Method in brief: (§3)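 Primary testing used CD133+ neurospheres from four GBM patients, seven concentrations, 48 h exposure and ATP-based viability; confirmation added three slower-growing patient lines.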

[18] = test system: astro; experiment: as above; conditions: viability, ATP luminescence, 48 h; series mostly up to 45.9 µM
Method in brief: as §3

[19] = at 46.1 µM (top of the series), tumour line C
[20] = at 20 µM (top of the series), tumour line C
[21] = at 21.2 µM (top of the series), tumour line B
[22] = at 21.2 µM (top of the series), tumour line D
[23] = at 45.9 µM (top of the series), tumour line B
[24] = at 45.9 µM (top of the series), tumour line D
[25] = at 21.3 µM (top of the series), tumour line A
On the % scale 0 is the no-effect control and ±100 the full control effect.

COc1cc2c(cc1OC)[C@@H]1CC(=O)[C@@H](CC(C)C)CN1CC2
inactive: Potency [1] | outcome [2] | Potency [3] | Potency [4] | Potency [5] | Potency [6] | Potency [7] | Potency [8] | Potency [9] | Potency [10] | Potency [11] | Potency [12] | Potency [13] | Potency [14] | Potency [15] | Potency [16] | activity, negative = cell killing [17, 19] 1.4%
active: Potency ([17]; tumour line A) 28.2 µM

CN1CCN(C(c2ccccc2)c2ccccc2)CC1
inactive: Potency [1] | outcome [2] | Potency [3] | Potency [4] | Potency [5] | Potency [7] | Potency [8] | Potency [9] | Potency [10] | Potency [11] | Potency [12] | Potency [13] | Potency [14] | Potency [15] | Potency [16] | activity, negative = cell killing [17, 20] -1.97% | activity, negative = cell killing [17, 21] -1.95% | activity, negative = cell killing [17, 22] -26.8% | Potency [18]

CCCCS(=O)(=O)N[C@@H](Cc1ccc(OCCCCC2CCNCC2)cc1)C(=O)O
active: Potency ([17]; tumour line A) 11.2 µM
inactive: Potency [1] | outcome [2] | Potency [3] | Potency [4] | Potency [5] | Potency [7] | Potency [8] | Potency [9] | Potency [10] | Potency [11] | Potency [12] | Potency [13] | Potency [14] | Potency [15] | Potency [16] | activity, negative = cell killing [17, 23] -17.7% | activity, negative = cell killing [17, 24] -22% | activity, negative = cell killing [17, 19] -12.3% | Potency [18]

CC(=O)O[C@]1(C(C)=O)CC[C@H]2[C@@H]3C[C@H](C)C4=CC(=O)CC[C@]4(C)[C@H]3CC[C@@]21C
active: Potency ([17]; tumour line A) 17.8 µM
inactive: Potency [1] | outcome [2] | Potency [3] | Potency [4] | Potency [5] | Potency [6] | Potency [7] | Potency [8] | Potency [9] | Potency [10] | Potency [11] | Potency [12] | Potency [13] | Potency [14] | Potency [15] | Potency [16] | activity, negative = cell killing [17, 19] -19.7% | Potency [18]

CCOC(=O)n1ccn(C)c1=S
inactive: Potency [1] | outcome [2] | Potency [3] | Potency [4] | Potency [5] | Potency [6] | Potency [7] | Potency [8] | Potency [9] | Potency [10] | Potency [11] | Potency [12] | Potency [13] | Potency [14] | Potency [15] | Potency [16] | activity, negative = cell killing [17, 20] 6.23% | activity, negative = cell killing [17, 21] -8.85% | activity, negative = cell killing [17, 22] 1.59% | activity, negative = cell killing [17, 25] -18.4% | Potency [18]

COC(=O)[C@@H]1CC2=CC(=O)CC[C@]2(C)[C@@]23O[C@@H]2C[C@@]2(C)[C@@H](CC[C@@]24CCC(=O)O4)[C@H]13
inactive: Potency [1] | outcome [2] | Potency [3] | Potency [4] | Potency [5] | Potency [7] | Potency [8] | Potency [9] | Potency [10] | Potency [11] | Potency [12] | Potency [13] | Potency [14] | Potency [15] | Potency [16] | activity, negative = cell killing [17, 23] -3.02% | activity, negative = cell killing [17, 24] -20% | activity, negative = cell killing ([17]; at 46 µM (top of the series), tumour line A) -25% | activity, negative = cell killing [17, 19] -18.4% | Potency [18]

NC(=O)c1cc[n+](CC2=C(C(=O)[O-])N3C(=O)[C@@H](NC(=O)Cc4cccs4)[C@H]3SC2)cc1
inactive: Potency [1] | outcome [2] | Potency [3] | Potency [4] | Potency [5] | Potency [6] | Potency [7] | Potency [8] | Potency [9] | Potency [10] | Potency [11] | Potency [12] | Potency [13] | Potency [14] | Potency [15] | Potency [16] | activity, negative = cell killing [17, 20] -2.18% | activity, negative = cell killing [17, 21] -10.7% | activity, negative = cell killing [17, 22] -13.1% | activity, negative = cell killing [17, 25] -27.6% | Potency [18]

CC(=O)[C@H]1CC[C@H]2[C@@H]3C[C@H](C)C4=CC(=O)CC[C@]4(C)[C@H]3[C@@H](O)C[C@]12C
inactive: Potency [1] | outcome [2] | Potency [3] | Potency [4] | Potency [5] | Potency [6] | Potency [7] | Potency [8] | Potency [10] | Potency [11] | Potency [12] | Potency [14] | Potency [15] | Potency [16] | activity, negative = cell killing [17, 20] 12.3% | activity, negative = cell killing [17, 21] -24.6% | Potency [18]
active: Potency [9] 15.8 µM

CC(=O)CC(c1ccc([N+](=O)[O-])cc1)c1c(O)c2ccccc2oc1=O (stereo not drawn)
inactive: Potency [1] | Potency [3] | Potency [4] | Potency [5] | Potency [6] | Potency [7] | Potency [8] | Potency [9] | Potency [10] | Potency [11] | Potency [12] | Potency [13] | Potency [14] | Potency [15] | Potency [16] | activity, negative = cell killing [17, 20] 0.914% | activity, negative = cell killing [17, 21] -11% | activity, negative = cell killing [17, 22] -16.8%

NC[C@H]1O[C@H](O[C@H]2[C@H](O[C@@H]3O[C@H](CO)[C@@H](O)[C@H]3O)C(O)[C@H](N)C[C@@H]2N)[C@H](N)[C@@H](O)[C@@H]1O (stereo partly drawn)
inactive: activity change, negative = cytotoxicity [1] -8.12% [at 9.22 µM] | outcome [2] inactive [at 9.27 µM] | activity change, negative = cytotoxicity [3] 20% [at 9.22 µM] | activity change, negative = cytotoxicity [4] 13.9% [at 9.22 µM] | activity change, negative = cytotoxicity [5] 11.5% [at 11.6 µM] | activity change, negative = cytotoxicity [6] -25.7% [at 11.6 µM] | activity change, negative = cytotoxicity [7] 15.2% [at 11.6 µM] | activity change, negative = cytotoxicity [8] -3.21% [at 11.6 µM] | activity change, negative = cytotoxicity [9] 8.62% [at 11.6 µM] | activity change, negative = cytotoxicity [10] -5.51% [at 11.6 µM] | activity change, negative = cytotoxicity [11] -0.299% [at 11.6 µM] | activity change, negative = cytotoxicity [12] 0.648% [at 11.6 µM] | activity change, negative = cytotoxicity [13] 6.06% [at 11.6 µM] | activity change, negative = cytotoxicity [14] -1.1% [at 11.6 µM] | activity change, negative = cytotoxicity [15] 9.27% [at 11.6 µM] | activity change, negative = cytotoxicity [16] 13.5% [at 11.6 µM] | activity, negative = cell killing [17, 21] -5.37% | activity, negative = cell killing [17, 22] 0.454% | Potency [18]
